According to PubChem BioAssay (Tox21):
Several values for one entry are separate records, joined by “and”; a condition that tells them apart may be missing. Equal values may be shown once. Records with an inconclusive call do not appear. Where a call stands in place of a potency, no number is given. Where a structure was tested more than once in an assay, its records may differ in their call. Activity calls are given as the source filed them. Calls come from the whole dose curve; as a rule, active = well fitted activation curve with a large enough effect in the repeat runs; inconclusive = weak or mixed curves; inactive = flat fitted curve, though single readings scatter.

assay: A CellTox Green Cytotoxicity Assay to monitor cytotoxicity in HepG2 cells - 8 hour (AID 1224890); details: CellTox Green fluorescence; series mostly up to 76.8 µM; note: nearly all actives have a fitted effect of over 45% in size
How it was run: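 HepG2 cells were seeded together with the CellTox Green dye at 600 cells/well, left 5 h at 37 C/5% CO2, then given compounds in DMSO. Fluorescence from dye bound to dead-cell DNA was read repeatedly over 40 h of treatment at 37 C.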
Potency is the fitted concentration of half-maximal effect.

Compound | Potency
N#CCCCCC#N | inactive
COP(=S)(OC)Oc1ccc(S(=O)(=O)N(C)C)cc1 | inactive
N#Cc1c(Cl)c(Cl)c(Cl)c(C#N)c1Cl | 48 µM (active) and 13.8 µM (active)
C[C@]12CC[C@H]3[C@@H](CCC4=CC(=O)CC[C@@H]43)[C@@H]1CC[C@@H]2O | inactive
COc1ccc(CO)cc1 | inactive
CCC(=O)Nc1ccc(Cl)c(Cl)c1 | inactive
NN=C(N)N | inactive
OC(c1ccc(Cl)cc1)(c1cncnc1)c1ccccc1Cl (stereo not drawn) | inactive
Cl | inactive
CC(C)(c1ccccc1)c1ccc(O)c(C(C)(C)c2ccccc2)c1 | 48.5 µM (active) and 49 µM (active)
CC(C)(c1ccccc1)c1ccc(O)cc1 | inactive and 43.6 µM (active)
COP(=O)(NC(C)=O)SC (stereo not drawn) | inactive
COC(=O)Nc1nc2ccccc2[nH]1 | inactive
CC(O)CN(CC(C)O)CC(C)O (stereo not drawn) | inactive
CCCCSP(=O)(SCCCC)SCCCC | inactive
O=P(OCCCl)(OCCCl)OCCCl | inactive
CCOS(=O)(=O)OCC | inactive
CC(C)(O)C#N | inactive
CS(=O)(=O)NC(=O)c1cc(Oc2ccc(C(F)(F)F)cc2Cl)ccc1[N+](=O)[O-] | inactive

Compound | Potency
Nc1ccc([N+](=O)[O-])cc1N | inactive
Oc1ccc(Cl)cc1Cc1ccccc1 | inactive and 31.3 µM (active)
CCC1(c2ccc(N)cc2)CCC(=O)NC1=O (stereo not drawn) | inactive
NC(=O)CN1CCCC1=O | inactive
COc1ccc(C=O)cc1OC | inactive
O=C(O)c1nn(Cc2ccc(Cl)cc2Cl)c2ccccc12 | inactive and 95.2 nM (active)
Brc1ccc(Br)cc1 | inactive
[CH3][Sn]([Cl])([Cl])[Cl] | inactive
O=C1C(Cl)=C(Cl)C(=O)c2ccccc21 | 15.5 µM (active) and 6.17 µM (active)
N#Cc1nn(-c2c(Cl)cc(C(F)(F)F)cc2Cl)c(N)c1S(=O)C(F)(F)F (stereo not drawn) | inactive
O=S(=O)(O)C(F)(F)C(F)(F)C(F)(F)C(F)(F)C(F)(F)C(F)(F)C(F)(F)C(F)(F)F | inactive
CCCCOCC1CO1 (stereo not drawn) | inactive and 43.6 µM (active)
ClCC(Cl)CCl | inactive
O=C1Nc2ccc(Cl)cc2C(c2ccccc2)=NC1O (stereo not drawn) | inactive
ClC(Cl)(Cl)Br | inactive
CC1=C(C(=O)Nc2ccccc2)SCCO1 | inactive
Clc1ccccc1-c1nnc(-c2ccccc2Cl)nn1 | inactive
CC1CC(=O)O1 (stereo not drawn) | inactive
CCOP(=O)(OCC)OCC | inactive
